In publication PMC9911399, “Two distinct binding modes provide the RNA-binding protein RbFox with extraordinary sequence specificity” one finds binding signal data, which are given here for 31 molecules.

To fix the notation:
T1: RBFOX1 RRM RbFoxmut (Fox-RRM*) (Homo sapiens, UniProt Q9NWB1 109-208, R118D;E147R;N151S;E152T)
T1 sequence: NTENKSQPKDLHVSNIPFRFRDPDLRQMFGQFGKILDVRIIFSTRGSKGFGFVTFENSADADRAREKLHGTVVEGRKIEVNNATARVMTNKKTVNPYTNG

B1: GUCCUUU (DNA:RNA)
RNA: GGGAGACCGGAAUUCAGAUUGUCCGUCCUUUUUAAAUCCCGUCGUAGCCACCA
DNA 1: CAATCTGAATTCCGGTCTCCC
DNA 2: TGGTGGCTACGACGGGATT
B2: CGACCAC (DNA:RNA)
RNA: B1 RNA with G25C, U26G, C27A, U29C, U30A, U31C
DNA 1: CAATCTGAATTCCGGTCTCCC
DNA 2: TGGTGGCTACGACGGGATT
B3: AACACUU (DNA:RNA)
RNA: B1 RNA with G25A, U26A, C28A, U29C
DNA 1: CAATCTGAATTCCGGTCTCCC
DNA 2: TGGTGGCTACGACGGGATT
B4: ACAACGA (DNA:RNA)
RNA: GGGAGACCGGAAUUCAGAUUGUCCACAACGAUUAAAUCCCGUCGUAGCCACCA
DNA 1: CAATCTGAATTCCGGTCTCCC
DNA 2: TGGTGGCTACGACGGGATT
B5: GGAGGAU (DNA:RNA)
RNA: B1 RNA with U26G, C27A, C28G, U29G, U30A
DNA 1: CAATCTGAATTCCGGTCTCCC
DNA 2: TGGTGGCTACGACGGGATT
B6: AAUCGAA (DNA:RNA)
RNA: B4 RNA with C26A, A27U, A28C, C29G, G30A
DNA 1: CAATCTGAATTCCGGTCTCCC
DNA 2: TGGTGGCTACGACGGGATT
B7: GCCCGCC (DNA:RNA)
RNA: B1 RNA with U26C, U29G, U30C, U31C
DNA 1: CAATCTGAATTCCGGTCTCCC
DNA 2: TGGTGGCTACGACGGGATT
B8: CGCCUUG (DNA:RNA)
RNA: B1 RNA with G25C, U26G, U31G
DNA 1: CAATCTGAATTCCGGTCTCCC
DNA 2: TGGTGGCTACGACGGGATT
B9: ACCAGCC (DNA:RNA)
RNA: B4 RNA with A27C, C29G, G30C, A31C
DNA 1: CAATCTGAATTCCGGTCTCCC
DNA 2: TGGTGGCTACGACGGGATT
B10: AGCAGCC (DNA:RNA)
RNA: B4 RNA with C26G, A27C, C29G, G30C, A31C
DNA 1: CAATCTGAATTCCGGTCTCCC
DNA 2: TGGTGGCTACGACGGGATT
B11: GCCAGCC (DNA:RNA)
RNA: B4 RNA with A25G, A27C, C29G, G30C, A31C
DNA 1: CAATCTGAATTCCGGTCTCCC
DNA 2: TGGTGGCTACGACGGGATT
B12: GUCCGCC (DNA:RNA)
RNA: B1 RNA with U29G, U30C, U31C
DNA 1: CAATCTGAATTCCGGTCTCCC
DNA 2: TGGTGGCTACGACGGGATT
B13: AGCCUUG (DNA:RNA)
RNA: B1 RNA with G25A, U26G, U31G
DNA 1: CAATCTGAATTCCGGTCTCCC
DNA 2: TGGTGGCTACGACGGGATT
B14: GCCUUGG (DNA:RNA)
RNA: B1 RNA with U26C, C28U, U30G, U31G
DNA 1: CAATCTGAATTCCGGTCTCCC
DNA 2: TGGTGGCTACGACGGGATT
B15: CGCCGCC (DNA:RNA)
RNA: B1 RNA with G25C, U26G, U29G, U30C, U31C
DNA 1: CAATCTGAATTCCGGTCTCCC
DNA 2: TGGTGGCTACGACGGGATT
B16: GCUCUGU (DNA:RNA)
RNA: B1 RNA with U26C, C27U, U30G
DNA 1: CAATCTGAATTCCGGTCTCCC
DNA 2: TGGTGGCTACGACGGGATT
B17: ACCACUU (DNA:RNA)
RNA: B4 RNA with A27C, G30U, A31U
DNA 1: CAATCTGAATTCCGGTCTCCC
DNA 2: TGGTGGCTACGACGGGATT
B18: GCUCAUC (DNA:RNA)
RNA: B1 RNA with U26C, C27U, U29A, U31C
DNA 1: CAATCTGAATTCCGGTCTCCC
DNA 2: TGGTGGCTACGACGGGATT
B19: UUAAUGA (DNA:RNA)
RNA: B4 RNA with A25U, C26U, C29U
DNA 1: CAATCTGAATTCCGGTCTCCC
DNA 2: TGGTGGCTACGACGGGATT
B20: CUGGUAA (DNA:RNA)
RNA: B1 RNA with G25C, C27G, C28G, U30A, U31A
DNA 1: CAATCTGAATTCCGGTCTCCC
DNA 2: TGGTGGCTACGACGGGATT
B21: AAGAUCU (DNA:RNA)
RNA: B4 RNA with C26A, A27G, C29U, G30C, A31U
DNA 1: CAATCTGAATTCCGGTCTCCC
DNA 2: TGGTGGCTACGACGGGATT
B22: AAAUCAC (DNA:RNA)
RNA: B4 RNA with C26A, A28U, G30A, A31C
DNA 1: CAATCTGAATTCCGGTCTCCC
DNA 2: TGGTGGCTACGACGGGATT
B23: CGCGUCG (DNA:RNA)
RNA: B1 RNA with G25C, U26G, C28G, U30C, U31G
DNA 1: CAATCTGAATTCCGGTCTCCC
DNA 2: TGGTGGCTACGACGGGATT
B24: GUAUGCC (DNA:RNA)
RNA: B1 RNA with C27A, C28U, U29G, U30C, U31C
DNA 1: CAATCTGAATTCCGGTCTCCC
DNA 2: TGGTGGCTACGACGGGATT
B25: GCGUCCG (DNA:RNA)
RNA: B4 RNA with A25G, A27G, A28U, G30C, A31G
DNA 1: CAATCTGAATTCCGGTCTCCC
DNA 2: TGGTGGCTACGACGGGATT
B26: UUAUGCG (DNA:RNA)
RNA: B4 RNA with A25U, C26U, A28U, C29G, G30C, A31G
DNA 1: CAATCTGAATTCCGGTCTCCC
DNA 2: TGGTGGCTACGACGGGATT
B27: GCGUAUG (DNA:RNA)
RNA: B1 RNA with U26C, C27G, C28U, U29A, U31G
DNA 1: CAATCTGAATTCCGGTCTCCC
DNA 2: TGGTGGCTACGACGGGATT
B28: GCGUCGU (DNA:RNA)
RNA: B4 RNA with A25G, A27G, A28U, A31U
DNA 1: CAATCTGAATTCCGGTCTCCC
DNA 2: TGGTGGCTACGACGGGATT
B29: GUAUGUC (DNA:RNA)
RNA: B1 RNA with C27A, C28U, U29G, U31C
DNA 1: CAATCTGAATTCCGGTCTCCC
DNA 2: TGGTGGCTACGACGGGATT
B30: GCGUUUG (DNA:RNA)
RNA: B1 RNA with U26C, C27G, C28U, U31G
DNA 1: CAATCTGAATTCCGGTCTCCC
DNA 2: TGGTGGCTACGACGGGATT
B31: GUAUGCG (DNA:RNA)
RNA: B1 RNA with C27A, C28U, U29G, U30C, U31G
DNA 1: CAATCTGAATTCCGGTCTCCC
DNA 2: TGGTGGCTACGACGGGATT

Where a chain is given by its changes, count along the chain named. Whole data set: some 16,000 sequences, median “ka relative to ugcaugu” near 0.096, cut for the highest 2% near 0.35. The list comes from a sample in which the highest values are over-represented; it also holds similar and randomly drawn sequences.

This test addresses T1, RBFOX1 RRM RbFoxmut (Fox-RRM*). Nature of the test: EMSA; HiTS-Eq, 1 nM pool, 10 min; buffer printed only for the single-RNA assays: 10 mM Tris pH 7.5, 150 mM NaCl, 3.4 mM EDTA, 0.001% NP-40, 30 C. Conditions: tags: His6 N-terminal (pET28a); label: 5' 32P. An outline of the steps: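 A pool of RNA with 7 randomized nucleotides, 5′-radiolabelled and with DNA-annealed flanks, was equilibrated at 1 nM for 10 min in 50 µL with purified RbFox RRM, wild type or mutant, across increasing protein concentrations. Free RNA was separated by 8% native PAGE, excised, reverse-transcribed, barcoded by PCR and sequenced. Relative association constants were obtained from read-count changes of each RNA species versus the control reaction and normalised to the cognate motif.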
For B1, the binding signal is 0.081 KA relative to UGCAUGU.

Consider B2, for which the binding signal was 0.0643 KA relative to UGCAUGU.

As to B3, the binding signal is 0.0596 KA relative to UGCAUGU.

For the molecule B4, the binding signal was 0.0863 KA relative to UGCAUGU.

As to B5, the binding signal was 0.0724 KA relative to UGCAUGU.

Consider B6, for which the binding signal was 0.081 KA relative to UGCAUGU.

Regarding B7, the binding signal was 0.0938 KA relative to UGCAUGU.

For the molecule B8, the binding signal was 0.978 KA relative to UGCAUGU.

Turning to B9, the binding signal was 0.0795 KA relative to UGCAUGU.

With B10, the binding signal was 0.0801 KA relative to UGCAUGU.

With B11, the binding signal is 0.075 KA relative to UGCAUGU.

B12: the binding signal is 0.105 KA relative to UGCAUGU.

B13: the binding signal is 0.576 KA relative to UGCAUGU.

B14: the binding signal was 0.501 KA relative to UGCAUGU.

As to B15, the binding signal is 0.13 KA relative to UGCAUGU.

Turning to B16, the binding signal is 0.102 KA relative to UGCAUGU.

In the case of B17, the binding signal is 0.0717 KA relative to UGCAUGU.

Take B18: the binding signal is 0.06 KA relative to UGCAUGU.

B19: the binding signal was 0.0717 KA relative to UGCAUGU.

For B20, the binding signal is 0.121 KA relative to UGCAUGU.

On to B21, for which the binding signal was 0.0643 KA relative to UGCAUGU.

With B22, the binding signal is 0.0617 KA relative to UGCAUGU.

As for B23, the binding signal was 0.101 KA relative to UGCAUGU.

B24: the binding signal is 0.278 KA relative to UGCAUGU.

Regarding B25, the binding signal is 0.135 KA relative to UGCAUGU.

Turning to B26, the binding signal is 0.13 KA relative to UGCAUGU.

In the case of B27, the binding signal is 0.876 KA relative to UGCAUGU.

Turning to B28, the binding signal was 0.129 KA relative to UGCAUGU.

As for B29, the binding signal is 0.334 KA relative to UGCAUGU.

On to B30, for which the binding signal was 0.403 KA relative to UGCAUGU.

In the case of B31, the binding signal is 0.468 KA relative to UGCAUGU.
